Results filed as inconclusive are left out. Where a structure was tested more than once in an assay, its records may differ in their call. Activity calls are given as the source filed them. The calls were made as follows, unless noted: active = hit-call score of the fitted dose curve at least 0.9, where 1 is the maximum; inconclusive = response in the unintended direction; inactive = score below 0.9.

For five compounds, outcome and AC50 results are on record in PubChem BioAssay (EPA / NIEHS).

Read-out in assay [1]: sulfotransferase 2A1 (SULT2A1), SULT2A1 (gene 6822)
Put plainly: LTEA_HepaRG_SULT2A1: Life Technologies and Expression Analysis (LTEA) Assay for sulfotransferase 2A1 (SULT2A1) using HepaRG (AID 2283531; active = hit-call score of the fitted dose curve at least 0.9, where 1 is the maximum; inactive = score below 0.9). The conditions noted are these: mRNA level, 48 h; actives raise or lower the signal. In a few lines:
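Cells were plated and cultured 48 h, switched to serum-free induction medium, then dosed in duplicate for 48 h (8 concentrations, max 100 uM). RNA was isolated and SULT2A1 expression measured by qRT-PCR; gain or loss of signal fitted relative to DMSO.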

Read-out in assay [2]: Transforming Growth Factor (TGFA), TGFA (gene 7039)
Put plainly: LTEA_HepaRG_TGFA: Life Technologies and Expression Analysis (LTEA) Assay for Transforming Growth Factor (TGFA) using HepaRG (AID 2283532; active = hit-call score of the fitted dose curve at least 0.9, where 1 is the maximum; inactive = score below 0.9). The conditions noted are these: mRNA level, 48 h; actives raise or lower the signal. In a few lines:
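TGFA transcript quantified by qRT-PCR (Fluidigm arrays) against three housekeeping genes, after 48 hours chemical treatment of HepaRG cells. Top concentration 100 uM with half-log dilutions, 8 points, duplicates, 0.5% DMSO.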

Read-out in assay [3]: Transforming Growth Factor (TGFB1), TGFB1 (gene 7040)
Put plainly: LTEA_HepaRG_TGFB1: Life Technologies and Expression Analysis (LTEA) Assay for Transforming Growth Factor (TGFB1) Transporter using HepaRG (AID 2283533; active = hit-call score of the fitted dose curve at least 0.9, where 1 is the maximum; inactive = score below 0.9). The conditions noted are these: mRNA level, 48 h; actives raise or lower the signal. In short, it runs like this:
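Expression change of TGFB1 in human HepaRG cells is measured after a 48 h chemical exposure, up to 100 uM in 0.5% DMSO vehicle. Curves are fitted in both directions relative to the DMSO baseline.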

Read-out in a further assay: TIMP1, TIMP1 (gene 7076)
Put plainly: LTEA_HepaRG_TIMP1: Life Technologies and Expression Analysis (LTEA) Assay for TIMP1 using HepaRG (AID 2283534; active = hit-call score of the fitted dose curve at least 0.9, where 1 is the maximum; inactive = score below 0.9;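 also: TaqMan qRT-PCR signal normalized to ACTB GAPDH and POLR2A housekeeping genes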). The conditions noted are these: mRNA level, 48 h; actives raise or lower the signal. In a few lines: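 We dosed human liver HepaRG cultures for 48 hours with up to 100 uM test chemical and measured TIMP1 expression by qRT-PCR. Activity in either direction is fitted relative to the 0.5% DMSO vehicle.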

Read-out in assay [4]: Thyroid Hormone Responsive (THRSP), THRSP (gene 7069)
Put plainly: LTEA_HepaRG_THRSP: Life Technologies and Expression Analysis (LTEA) Assay for Thyroid Hormone Responsive (THRSP) using HepaRG (AID 2283536; active = hit-call score of the fitted dose curve at least 0.9, where 1 is the maximum; inactive = score below 0.9). The conditions noted are these: mRNA level, 48 h; actives raise or lower the signal. In short, it runs like this:
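THRSP transcript quantified by Fluidigm qRT-PCR against three housekeeping genes after 48 h chemical exposure of HepaRG cells in serum-free induction medium; eight-point half-log series, top 100 uM, 0.5% DMSO vehicle, duplicate wells.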

Read-out in assay [5]: Cellular tumor antigen p53 (Homo sapiens) (UniProt P04637)
The experiment in a line: LTEA_HepaRG_TP53: Life Technologies and Expression Analysis (LTEA) Assay for Tumor Protein P53 (TP53) using HepaRG (AID 2283537; active = hit-call score of the fitted dose curve at least 0.9, where 1 is the maximum; inactive = score below 0.9). The conditions noted are these: mRNA level, 48 h; actives raise or lower the signal. In a few lines: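 Gain or loss of TP53 mRNA signal is scored relative to 0.5% DMSO after 48 h chemical treatment of HepaRG liver cells, tested in duplicate at eight half-log concentrations up to 100 uM.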

Read-out in assay [6]: UDP glucuronosyltransferase (UGT1A1), UGT1A1 (gene 54658)
Put plainly: LTEA_HepaRG_UGT1A1: Life Technologies and Expression Analysis (LTEA) Assay for UDP glucuronosyltransferase (UGT1A1) using HepaRG (AID 2283538; active = hit-call score of the fitted dose curve at least 0.9, where 1 is the maximum; inactive = score below 0.9). The conditions noted are these: mRNA level, 48 h; actives raise or lower the signal. In a few lines:
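Cells are plated, cultured 48 h, switched to serum-free induction medium, then dosed 48 h at eight concentrations (max 100 uM, 0.5% DMSO). RNA is isolated and UGT1A1 expression measured by qRT-PCR; changes versus DMSO are fitted in both directions.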

Read-out in assay [7]: UDP glucuronosyltransferase (UGT1A6), UGT1A6 (gene 54578)
Put plainly: LTEA_HepaRG_UGT1A6: Life Technologies and Expression Analysis (LTEA) Assay for UDP glucuronosyltransferase (UGT1A6) using HepaRG (AID 2283539; active = hit-call score of the fitted dose curve at least 0.9, where 1 is the maximum; inactive = score below 0.9). The conditions noted are these: mRNA level, 48 h; actives raise or lower the signal. In short, it runs like this: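 Endpoint is UGT1A6 transcript induction or loss in a human liver cell line, quantified by TaqMan qRT-PCR 48 h after dosing. Concentrations ran from 100 uM downward in half-log steps in 0.5% DMSO; activity was fitted in both directions versus vehicle.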

Read-out in assay [8]: X-box binding protein 1 (XBP1), XBP1 (gene 7494)
Put plainly: LTEA_HepaRG_XBP1: Life Technologies and Expression Analysis (LTEA) Assay for X-box binding protein 1 (XBP1) using HepaRG (AID 2283540; active = hit-call score of the fitted dose curve at least 0.9, where 1 is the maximum; inactive = score below 0.9). The conditions noted are these: mRNA level, 48 h; actives raise or lower the signal. In short, it runs like this: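 Human HepaRG monolayers receive test chemical for 48 h across an eight-point half-log series starting at 100 uM. XBP1 mRNA gain or loss is scored against DMSO by qRT-PCR.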

A short description of assay [9]: LTEA_HepaRG_LDH_cytotoxicity: Cytotoxicity Assessment in the Life Technologies and Expression Analysis (LTEA) Assay (AID 2283563). In short, it runs like this:
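Human HepaRG hepatic cells are treated with test chemicals for 48 h at up to 100 uM in 0.5% DMSO. Cytotoxicity is scored from medium LDH against the vehicle control.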

The nature of assay [10]: ATG_XTT_Cytotoxicity: Cytotoxicity Assessment in the Attagene TRANS-FACTORIAL HepG2 Assay (AID 2283584). In a few lines: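 Transfect HepG2 with GAL4-UAS reporter units, dose compound, incubate 24 h, then measure viable cell number by XTT. Fit concentration response against DMSO baseline.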
Assay [11] can be described thus: TOX21_p53_BLA_p2_viability: Viability Assessment in the Tox21 HCT-116 p53 Agonism Beta-lactamase Assay, Phase 2 (AID 2283591).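 Also: compound exposure lasted 16 h at 37 °C; actives lower the ATP signal meaning cytotoxicity.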 In short, it runs like this: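 Cytotoxicity readout: CellTiter-Glo ATP luminescence, 30 min at room temperature, after the beta-lactamase read. Cells were HCT116 exposed 16 h at 37C to compounds pin-transferred at 217-fold dilution from DMSO stocks.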

The target of assay [12] is Cellular tumor antigen p53 (Homo sapiens) (UniProt P04637). The experiment in a line: TOX21_p53_BLA_p2_ratio: Tox21 HCT-116 p53 Agonism Beta-lactamase Assay, Ratio, Phase 2 (AID 2283592). In short, it runs like this:
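Cleaved-to-uncleaved substrate ratio (460 vs 530 nm) measured in HCT116 cells with an inducible beta-lactamase reporter linked to p53 activity. Compounds incubated 16 h at 37C before 2 h room-temperature CCF4-AM loading.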

Assay [13] has the same target. The experiment in a line: TOX21_p53_BLA_p3_ratio: Tox21 HCT-116 p53 Agonism Beta-lactamase Assay, Ratio, Phase 3 (AID 2283596). In short, it runs like this:
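Cells were seeded at 4000/well, rested 5 h at 37C, then dosed with DMSO compound solutions (217-fold dilution) for 16 h. CCF4-AM substrate was loaded for 2 h at room temperature, and the 460/530 nm emission ratio was fitted for gain of signal versus DMSO.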

A short description of assay [14]: TOX21_p53_BLA_p4_viability: Viability Assessment in the Tox21 HCT-116 p53 Agonism Beta-lactamase Assay, Phase 4 (AID 2283597).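 Also: hits lower the luminescence signal meaning cytotoxicity.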 In a few lines: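 Viability is taken as cellular ATP: after 16 h compound exposure of HCT116 cells and a 2 h room-temperature CCF4-AM substrate step, CellTiter-Glo reagent is added and luminescence is measured 30 min later.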
Assay [15] has as its target Cellular tumor antigen p53 (Homo sapiens) (UniProt P04637). Put plainly: TOX21_p53_BLA_p5_ratio: Tox21 HCT-116 p53 Agonism Beta-lactamase Assay, Ratio, Phase 5 (AID 2283599). In short, it runs like this:
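Beta-lactamase reporter ratio (blue 460 nm over green 530 nm, 405 nm excitation) after 2 h CCF4-AM loading, in HCT-116 cells exposed 16 h at 37 C to compounds pinned at 217-fold dilution. Increases relative to DMSO baseline scored.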

The nature of assay [16]: TOX21_p53_BLA_p5_viability: Viability Assessment in the Tox21 HCT-116 p53 Agonism Beta-lactamase Assay, Phase 5 (AID 2283600). In a few lines: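 Viability is taken from cellular ATP content, measured by luciferase luminescence in the same wells after the beta-lactamase ratio read. Cells are seeded at 4000 per well and exposed to DMSO-dissolved compounds, diluted 217-fold, for 16 h.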

Assay [17] has as its target Cellular tumor antigen p53 (Homo sapiens) (UniProt P04637). The experiment in a line: TOX21_p53_BLA_p4_ratio: Tox21 HCT-116 p53 Agonism Beta-lactamase Assay, Ratio, Phase 4 (AID 2283601). In a few lines: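 Signal is the blue/green (460nm/530nm) ratio of cleaved versus uncleaved CCF4-AM substrate, read after 2 h substrate loading. Cells were HCT116 carrying the p53-responsive beta-lactamase reporter, dosed 16 h at 37C, 5% CO2; CellTiter-Glo measured in parallel.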

The nature of assay [18]: Tanguay_ZF_120hpf_MORT_legacy: (Legacy) Oregon State University Tanguay Lab 120 Hour Post-fertilization zebrafish Assay for Mortality (AID 2283633). In a few lines:
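Mortality endpoint from a multiplexed whole-embryo zebrafish screen. Dechorionated wild-type embryos received compound at 6 hpf and remained under static exposure at 28C until 120 hpf, with death noted as a present/absent call.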

A short description of assay [19]: TOX21_p53_BLA_p3_viability: Viability Assessment in the Tox21 HCT-116 p53 Agonism Beta-lactamase Assay, Phase 3 (AID 2283593).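 Also: cells exposed to compound for 16 h before reading.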 In a few lines: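 Cellular ATP was quantified by CellTiter-Glo luminescence, read after 30 min at room temperature. Beforehand, HCT116 cells (4000/well) received compound 5 h post-seeding, 217-fold diluted from DMSO, then incubated 16 h at 37C.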

Sequence of Cellular tumor antigen p53 (Homo sapiens) (P04637 whole entry, looked up): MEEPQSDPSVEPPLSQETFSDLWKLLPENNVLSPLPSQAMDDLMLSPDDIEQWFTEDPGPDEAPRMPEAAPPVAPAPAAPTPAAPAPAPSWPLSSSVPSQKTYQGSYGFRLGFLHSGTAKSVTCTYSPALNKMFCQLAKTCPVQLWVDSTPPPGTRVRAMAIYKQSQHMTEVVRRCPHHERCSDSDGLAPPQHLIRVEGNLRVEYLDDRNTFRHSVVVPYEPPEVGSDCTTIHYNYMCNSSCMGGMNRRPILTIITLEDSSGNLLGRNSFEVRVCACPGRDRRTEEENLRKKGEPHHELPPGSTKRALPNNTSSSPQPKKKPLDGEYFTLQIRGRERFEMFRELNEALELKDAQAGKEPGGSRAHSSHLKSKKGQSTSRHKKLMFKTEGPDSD

On to `C[C@]12CCC(=O)C[C@@H]1CC[C@@H]1[C@@H]2CC[C@]2(C)[C@@H](O)CC[C@@H]12`, for which the outcome is “inactive” in assay [1]; “inactive” in assay [2]; “inactive” in [3]; “inactive” in the assay with TIMP1, TIMP1 (gene 7076); “inactive” in assay [4]; “inactive” in assay [5]. For the same compound, the compound was called inactive in assay [6], in assay [7], in assay [8], in assay [9], in [10] and in assay [11]. In addition, the result in assay [12], in [13], in assay [14], in assay [15], in assay [16] and in assay [17] was inactive. Also, in [18], the call was inactive.
The AC50 is the concentration giving half of the maximal activity seen. On to `O=C(O)C(Cl)(Cl)Cl`, for which the outcome in assay [1] was “inactive”; in assay [2], “inactive”; in assay [3] it was “inactive”; with TIMP1, TIMP1 (gene 7076) it was “inactive”; in assay [4], “inactive”; in [5] it was “inactive”. For the same compound, the compound was classed as inactive in [6], in [7], in assay [8], in [9], in [10] and in [11]. Further, the outcome in assay [12], in assay [13], in [14], in [15], in [17] and in assay [18] was inactive. In assay [7], the AC50 is 9.92 µM (active).
As for `O=C(O)C(F)(F)C(F)(F)C(F)(F)C(F)(F)C(F)(F)C(F)(F)C(F)(F)C(F)(F)C(F)(F)C(F)(F)F`, the AC50 in [1] is 47.8 µM (active); in [6] it was 31 µM (active). The outcome in assay [2] was “inactive”; in assay [3] it was “inactive”; with TIMP1, TIMP1 (gene 7076), “inactive”; in assay [4], “inactive”; in assay [5], “inactive”; in [8], “inactive”. Further, the compound was called inactive in assay [9], in assay [10], in assay [12], in [13], in [15] and in [16]. For the same compound, the outcome in assay [17] and in [18] was inactive.
With `CCC(=O)C(CC(C)N(C)C)(c1ccccc1)c1ccccc1` (stereo not drawn), the outcome in [1] is “inactive”; in assay [2], “inactive”; in assay [3], “inactive”; with TIMP1, TIMP1 (gene 7076) it was “inactive”; in assay [5], “inactive”; in assay [6], “inactive”. Further, the compound was classed as inactive in [7], in [8], in [9], in assay [10], in assay [12] and in assay [13]. The result in assay [15], in assay [17] and in assay [18] was inactive. Moreover, in assay [4], the AC50 is 17.8 µM (active).
Consider `CCOP(=S)(OCC)Oc1nc(Cl)c(Cl)cc1Cl`, for which the outcome in assay [1] is “inactive”; in assay [2], “inactive”; in assay [3] it was “inactive”; with TIMP1, TIMP1 (gene 7076), “inactive”; in assay [4], “inactive”; in assay [5] it was “inactive”. For the same compound, the result in [7], in [8], in [9], in assay [11], in assay [12] and in [19] was inactive. Besides, the result in assay [13], in [14], in [15], in assay [17] and in assay [18] was inactive. In assay [6], the AC50 is 50 µM (active).
